Experimental data: the supplement of paper PMC11732987, “Enantioselective OTUD7B fragment discovery through chemoproteomics screening and high-throughput optimisation” (Communications Chemistry, 2025)

How the values were obtained:
Assay in all cases: log2 ratio of Biotin-Ahx-Ub-VS probe labelling (fragment/DMSO); higher = less target engagement (more negative = stronger competition), active = hit call of the paper (q ≤ 0.05, log2 ratio ≤ -1)
Settings in all cases: compound concentration: 200 uM; treatment time: 3 h
USP19 = biological target: T1, USP19 (UniProt O94966)
T1 sequence (whole entry): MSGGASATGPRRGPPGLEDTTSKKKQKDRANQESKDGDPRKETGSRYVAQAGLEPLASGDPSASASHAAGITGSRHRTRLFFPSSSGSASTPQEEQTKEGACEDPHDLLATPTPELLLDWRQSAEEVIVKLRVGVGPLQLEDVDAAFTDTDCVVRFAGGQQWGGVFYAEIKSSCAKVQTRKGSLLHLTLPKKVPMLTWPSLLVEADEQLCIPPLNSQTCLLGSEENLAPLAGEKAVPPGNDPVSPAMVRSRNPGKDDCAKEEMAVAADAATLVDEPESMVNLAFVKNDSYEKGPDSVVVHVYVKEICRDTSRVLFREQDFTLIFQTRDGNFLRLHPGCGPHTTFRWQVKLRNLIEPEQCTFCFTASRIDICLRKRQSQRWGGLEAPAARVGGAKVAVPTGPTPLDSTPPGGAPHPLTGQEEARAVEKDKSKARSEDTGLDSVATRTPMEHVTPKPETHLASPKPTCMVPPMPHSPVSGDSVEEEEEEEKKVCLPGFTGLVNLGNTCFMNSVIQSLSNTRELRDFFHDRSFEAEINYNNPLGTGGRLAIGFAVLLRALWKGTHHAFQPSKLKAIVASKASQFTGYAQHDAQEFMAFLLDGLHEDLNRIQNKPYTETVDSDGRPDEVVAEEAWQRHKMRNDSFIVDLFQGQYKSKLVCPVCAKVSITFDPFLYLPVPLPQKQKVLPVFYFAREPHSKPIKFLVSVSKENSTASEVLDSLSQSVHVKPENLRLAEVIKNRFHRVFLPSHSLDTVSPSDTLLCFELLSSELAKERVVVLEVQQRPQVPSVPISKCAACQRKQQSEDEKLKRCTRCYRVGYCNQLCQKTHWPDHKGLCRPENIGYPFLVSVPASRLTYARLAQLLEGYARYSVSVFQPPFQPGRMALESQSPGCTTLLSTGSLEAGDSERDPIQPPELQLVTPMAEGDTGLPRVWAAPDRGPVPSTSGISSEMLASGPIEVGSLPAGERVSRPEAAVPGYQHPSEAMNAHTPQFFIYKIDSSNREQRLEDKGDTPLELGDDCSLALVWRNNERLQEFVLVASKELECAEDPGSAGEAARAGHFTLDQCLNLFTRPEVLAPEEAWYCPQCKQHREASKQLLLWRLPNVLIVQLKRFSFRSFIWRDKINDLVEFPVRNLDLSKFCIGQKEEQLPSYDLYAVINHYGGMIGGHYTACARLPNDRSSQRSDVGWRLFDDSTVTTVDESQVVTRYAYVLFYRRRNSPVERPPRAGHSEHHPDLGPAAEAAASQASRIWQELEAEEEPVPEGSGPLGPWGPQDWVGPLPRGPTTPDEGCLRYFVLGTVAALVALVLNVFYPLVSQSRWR
In short: (§1)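 Each value is an average log2 ratio of fragment to vehicle, tested by unpaired t-test. The underlying Spectronaut label-free quantities were global-median-normalised, and only proteins with ≥2 unique peptides were included. Triplicate HEK293T lysate samples (495 µg) were exposed to fragment at 200 µM or vehicle for 3 h, then to Biotin-Ahx-Ub-VS at 0.5 µM final for 1 h, before NeutrAvidin enrichment of labelled DUBs, LysC and trypsin digestion, and diaPASEF LC-MS/MS.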

USP22 = biological target: T2, USP22 (UniProt Q9UPT9)
T2 sequence (whole entry): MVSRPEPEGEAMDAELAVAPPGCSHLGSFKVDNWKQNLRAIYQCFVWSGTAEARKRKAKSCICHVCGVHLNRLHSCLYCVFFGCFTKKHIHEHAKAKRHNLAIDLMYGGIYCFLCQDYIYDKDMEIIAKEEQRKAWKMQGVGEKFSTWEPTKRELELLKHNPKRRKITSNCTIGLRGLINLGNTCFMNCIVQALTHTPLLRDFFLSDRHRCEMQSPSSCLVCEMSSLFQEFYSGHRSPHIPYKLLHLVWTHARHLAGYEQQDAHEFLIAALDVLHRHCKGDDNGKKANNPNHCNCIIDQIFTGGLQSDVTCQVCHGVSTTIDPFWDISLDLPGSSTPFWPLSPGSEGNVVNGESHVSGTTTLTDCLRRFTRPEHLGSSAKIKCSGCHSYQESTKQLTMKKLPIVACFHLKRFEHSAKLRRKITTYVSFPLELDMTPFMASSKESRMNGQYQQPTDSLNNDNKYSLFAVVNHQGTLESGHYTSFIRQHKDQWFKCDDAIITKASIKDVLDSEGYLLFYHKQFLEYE
In short: as §1

USP24 = USP24 (UniProt Q9UPU5)
Sequence of USP24 (Q9UPU5 whole entry): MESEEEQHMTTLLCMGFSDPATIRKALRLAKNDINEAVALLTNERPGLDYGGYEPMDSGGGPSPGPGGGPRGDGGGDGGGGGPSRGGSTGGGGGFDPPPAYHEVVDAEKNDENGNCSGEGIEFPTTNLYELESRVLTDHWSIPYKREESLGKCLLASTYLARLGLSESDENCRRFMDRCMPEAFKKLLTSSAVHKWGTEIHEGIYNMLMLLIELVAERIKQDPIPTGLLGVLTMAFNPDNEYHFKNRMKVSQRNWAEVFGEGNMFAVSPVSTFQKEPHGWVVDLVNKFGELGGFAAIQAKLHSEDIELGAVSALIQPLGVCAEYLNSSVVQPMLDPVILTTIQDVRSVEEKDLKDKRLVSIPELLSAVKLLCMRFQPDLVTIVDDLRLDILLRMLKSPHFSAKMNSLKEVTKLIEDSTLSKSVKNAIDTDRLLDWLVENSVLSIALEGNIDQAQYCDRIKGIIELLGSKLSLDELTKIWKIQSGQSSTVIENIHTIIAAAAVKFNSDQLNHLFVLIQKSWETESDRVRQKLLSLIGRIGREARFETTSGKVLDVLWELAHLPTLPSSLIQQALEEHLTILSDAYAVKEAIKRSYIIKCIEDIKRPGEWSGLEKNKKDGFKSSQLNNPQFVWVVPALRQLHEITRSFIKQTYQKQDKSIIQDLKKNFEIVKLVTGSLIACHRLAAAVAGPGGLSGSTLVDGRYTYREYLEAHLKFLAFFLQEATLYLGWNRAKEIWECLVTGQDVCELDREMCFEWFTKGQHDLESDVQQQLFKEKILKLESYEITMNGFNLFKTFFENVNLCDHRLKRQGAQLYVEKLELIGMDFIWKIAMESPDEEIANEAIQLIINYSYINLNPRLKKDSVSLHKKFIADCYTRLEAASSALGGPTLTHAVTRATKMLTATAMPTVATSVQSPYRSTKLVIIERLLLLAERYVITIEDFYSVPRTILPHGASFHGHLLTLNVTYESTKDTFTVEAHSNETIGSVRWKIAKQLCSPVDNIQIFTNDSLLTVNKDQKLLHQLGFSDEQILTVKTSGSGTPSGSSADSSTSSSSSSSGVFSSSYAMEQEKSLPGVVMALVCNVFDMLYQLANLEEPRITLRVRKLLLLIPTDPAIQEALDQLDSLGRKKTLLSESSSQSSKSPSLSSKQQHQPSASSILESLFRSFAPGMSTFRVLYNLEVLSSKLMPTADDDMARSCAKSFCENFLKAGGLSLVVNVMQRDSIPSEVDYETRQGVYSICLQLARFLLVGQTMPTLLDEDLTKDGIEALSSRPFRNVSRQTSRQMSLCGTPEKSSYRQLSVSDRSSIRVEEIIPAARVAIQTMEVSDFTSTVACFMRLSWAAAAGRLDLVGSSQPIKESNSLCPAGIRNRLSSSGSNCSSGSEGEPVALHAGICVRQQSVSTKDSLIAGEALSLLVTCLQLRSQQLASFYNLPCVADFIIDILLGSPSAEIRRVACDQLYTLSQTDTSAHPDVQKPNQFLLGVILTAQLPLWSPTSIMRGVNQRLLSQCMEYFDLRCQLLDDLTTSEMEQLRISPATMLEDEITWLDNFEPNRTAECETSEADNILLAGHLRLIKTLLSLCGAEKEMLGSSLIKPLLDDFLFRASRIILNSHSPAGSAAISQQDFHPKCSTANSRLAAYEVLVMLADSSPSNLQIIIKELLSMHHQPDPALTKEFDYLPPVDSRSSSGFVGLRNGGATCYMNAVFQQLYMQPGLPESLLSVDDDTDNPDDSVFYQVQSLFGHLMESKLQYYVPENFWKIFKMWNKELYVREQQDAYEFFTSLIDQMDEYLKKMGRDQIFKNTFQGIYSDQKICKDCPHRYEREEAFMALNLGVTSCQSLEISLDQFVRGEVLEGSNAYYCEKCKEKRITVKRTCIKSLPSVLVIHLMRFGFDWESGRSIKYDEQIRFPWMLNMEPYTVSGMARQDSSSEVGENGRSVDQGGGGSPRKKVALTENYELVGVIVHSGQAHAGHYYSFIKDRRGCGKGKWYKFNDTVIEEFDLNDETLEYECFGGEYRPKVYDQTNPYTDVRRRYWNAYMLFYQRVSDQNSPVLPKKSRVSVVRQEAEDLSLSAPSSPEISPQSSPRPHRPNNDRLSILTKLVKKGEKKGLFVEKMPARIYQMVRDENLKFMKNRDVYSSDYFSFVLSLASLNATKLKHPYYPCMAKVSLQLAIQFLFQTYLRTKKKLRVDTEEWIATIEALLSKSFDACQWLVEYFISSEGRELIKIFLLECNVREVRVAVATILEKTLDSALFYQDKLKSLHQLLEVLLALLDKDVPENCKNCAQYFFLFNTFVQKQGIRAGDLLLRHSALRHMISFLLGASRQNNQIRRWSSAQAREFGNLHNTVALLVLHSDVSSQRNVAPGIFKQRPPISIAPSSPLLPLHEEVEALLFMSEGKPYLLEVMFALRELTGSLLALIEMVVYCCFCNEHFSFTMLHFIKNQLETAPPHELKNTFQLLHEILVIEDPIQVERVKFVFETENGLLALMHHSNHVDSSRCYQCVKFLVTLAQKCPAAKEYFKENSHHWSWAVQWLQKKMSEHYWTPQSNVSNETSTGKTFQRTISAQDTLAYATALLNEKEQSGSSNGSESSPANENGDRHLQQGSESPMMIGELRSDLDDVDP
In short: as §1

USP25 = biological target: T3, USP25 (UniProt Q9UHP3)
T3 sequence (whole entry): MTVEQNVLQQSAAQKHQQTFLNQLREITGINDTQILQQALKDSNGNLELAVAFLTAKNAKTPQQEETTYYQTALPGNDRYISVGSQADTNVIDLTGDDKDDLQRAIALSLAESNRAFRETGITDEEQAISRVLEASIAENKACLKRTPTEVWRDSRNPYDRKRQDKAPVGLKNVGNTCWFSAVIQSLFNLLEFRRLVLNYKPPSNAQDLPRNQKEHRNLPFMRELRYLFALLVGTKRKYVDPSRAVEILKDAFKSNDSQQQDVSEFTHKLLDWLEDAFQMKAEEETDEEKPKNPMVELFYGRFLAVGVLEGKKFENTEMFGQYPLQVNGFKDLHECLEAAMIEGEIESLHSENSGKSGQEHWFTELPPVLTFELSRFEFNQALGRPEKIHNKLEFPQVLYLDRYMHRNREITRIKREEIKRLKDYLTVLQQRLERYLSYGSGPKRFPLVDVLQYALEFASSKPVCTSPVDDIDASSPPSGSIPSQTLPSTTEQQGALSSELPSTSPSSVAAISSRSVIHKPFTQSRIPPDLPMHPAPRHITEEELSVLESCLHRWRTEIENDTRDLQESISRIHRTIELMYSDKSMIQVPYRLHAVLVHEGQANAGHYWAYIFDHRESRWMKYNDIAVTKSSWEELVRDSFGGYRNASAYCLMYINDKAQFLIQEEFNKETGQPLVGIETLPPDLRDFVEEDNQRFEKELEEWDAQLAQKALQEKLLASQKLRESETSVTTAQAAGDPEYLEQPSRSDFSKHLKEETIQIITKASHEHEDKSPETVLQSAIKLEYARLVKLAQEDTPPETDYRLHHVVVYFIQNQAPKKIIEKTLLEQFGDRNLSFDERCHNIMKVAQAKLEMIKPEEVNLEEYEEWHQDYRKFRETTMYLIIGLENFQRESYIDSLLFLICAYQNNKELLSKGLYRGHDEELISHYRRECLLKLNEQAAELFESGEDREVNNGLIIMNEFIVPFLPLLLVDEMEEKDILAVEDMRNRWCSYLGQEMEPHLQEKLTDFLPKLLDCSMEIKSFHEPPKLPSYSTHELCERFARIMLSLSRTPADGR
In short: as §1

USP28 = biological target: T4, USP28 (UniProt Q96RU2)
T4 sequence (whole entry): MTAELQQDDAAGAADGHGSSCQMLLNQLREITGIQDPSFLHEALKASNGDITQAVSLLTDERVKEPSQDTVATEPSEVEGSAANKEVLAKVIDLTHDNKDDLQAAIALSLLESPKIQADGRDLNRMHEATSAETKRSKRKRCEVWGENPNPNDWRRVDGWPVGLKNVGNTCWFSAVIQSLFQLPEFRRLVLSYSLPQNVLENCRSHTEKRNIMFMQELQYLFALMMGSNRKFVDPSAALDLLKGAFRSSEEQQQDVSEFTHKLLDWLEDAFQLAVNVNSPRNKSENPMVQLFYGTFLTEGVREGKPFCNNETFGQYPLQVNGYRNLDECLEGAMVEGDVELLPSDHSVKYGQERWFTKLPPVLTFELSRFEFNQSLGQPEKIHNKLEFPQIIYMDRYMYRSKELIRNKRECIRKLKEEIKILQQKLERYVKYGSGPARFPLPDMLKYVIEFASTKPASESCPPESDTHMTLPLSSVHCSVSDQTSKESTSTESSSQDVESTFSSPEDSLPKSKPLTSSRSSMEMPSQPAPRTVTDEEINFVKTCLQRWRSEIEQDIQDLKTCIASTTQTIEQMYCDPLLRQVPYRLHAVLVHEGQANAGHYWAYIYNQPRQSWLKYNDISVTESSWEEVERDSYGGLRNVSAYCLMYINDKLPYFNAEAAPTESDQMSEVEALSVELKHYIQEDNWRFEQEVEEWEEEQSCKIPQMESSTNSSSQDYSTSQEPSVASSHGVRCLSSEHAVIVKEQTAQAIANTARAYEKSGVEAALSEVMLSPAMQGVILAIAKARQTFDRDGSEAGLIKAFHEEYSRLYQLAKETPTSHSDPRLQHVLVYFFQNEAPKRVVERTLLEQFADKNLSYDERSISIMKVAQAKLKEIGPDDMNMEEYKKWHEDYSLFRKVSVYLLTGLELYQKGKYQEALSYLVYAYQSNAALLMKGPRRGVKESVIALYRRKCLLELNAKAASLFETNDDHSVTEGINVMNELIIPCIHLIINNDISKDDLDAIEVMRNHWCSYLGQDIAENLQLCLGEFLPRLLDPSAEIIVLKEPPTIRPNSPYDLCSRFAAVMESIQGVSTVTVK
In short: as §1

Measured: log2 ratio of Biotin-Ahx-Ub-VS probe labelling

O=C(CCl)NC1CCC2(CC1)OCCO2
inactive: USP19 -0.189 | USP22 -0.165 | USP24 -0.301 | USP25 -0.49 | USP28 -0.665
